From the supplement of paper PMC10338343
± gives the standard deviation.

How the values were obtained:
[1] = test system: MILI (PIWIL2) piRISC loaded with L1MC piRNA (26 nt); experiment: pre-steady-state target cleavage rate (min^-1); guide: L1MC piRNA 5'p-UAACUAAAUACUAUGCAAGCUGUAGG; higher = faster piRNA-guided slicing of the target
In short: (§1)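 Cleave-'n-Seq used a transcribed, DNA-blocked target RNA library at 0.1 nM and active affinity-purified piRISC with one synthetic guide at 1 nM, with or without 500 nM GTSF1 partner protein, in HEPES–potassium acetate buffer at 33 °C for 0–8 or 0–960 min. Uncleaved targets were sequenced and normalised to depth and to weakly complementary targets, and three trials were pooled with k3 capped at 0.0001 min^-1. The pre-steady-state cleavage rate was estimated by a burst-and-steady-state fit.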

[2] = test system: EfPiwi piRISC loaded with L1MC piRNA (26 nt); experiment: pre-steady-state target cleavage rate (min^-1); auxiliary factor: 500 nM Ephydatia muelleri Gtsf1; guide: L1MC piRNA 5'p-UAACUAAAUACUAUGCAAGCUGUAGG; MIWI and MILI are mouse PIWI proteins and EfPiwi is from a freshwater sponge; tags in brackets are library labels; higher = faster piRNA-guided slicing of the target
In short: as §1

[3] = auxiliary factor: 500 nM mouse GTSF1
[4] = auxiliary factor: none (no GTSF1)

| Sequence | pre-steady-state target cleavage rate [1, 3] | pre-steady-state target cleavage rate [1, 4] | pre-steady-state target cleavage rate [2] |
| --- | --- | --- | --- |
| UCCUCCUACAGUUGCAUAGUAUUUAGUUA | 0.255 ± 0.014 | 0.00612 ± 0.0019 | 0.0777 ± 0.021 |
| UCCUGGAUGUCGUUGCAUAGUAGUUUAGUUA | 0.0297 ± 0.0098 | 0.0066 ± 0.0025 | 0.0087 ± 0.005 |
| UCCUGCUUGAGCUUGCAUAGUAUUUAGUUA | 0.22 ± 0.019 | 0.00599 ± 0.0022 | 0.00861 ± 0.0024 |
| UCCUGGAUGUCGGUGCAUAGUAUUUAGUUA | 0.0897 ± 0.011 | 0.00862 ± 0.0023 | 0.00511 ± 0.0033 |
| UCCUGCUACAACUUGCAUAGUAUUUAGUUA | 0.247 ± 0.023 | 0.00739 ± 0.0024 | 0.00776 ± 0.0029 |
| UCCUGGUCAGCUUGCAUAGUAUUUAGUUA | 0.269 ± 0.016 | 0.012 ± 0.0027 | 0.14 ± 0.027 |
| UCCUGGAUGUGCAUGCAUAGUAUUUAGUUA | 0.116 ± 0.011 | 0.0095 ± 0.0025 | 0.00855 ± 0.0029 |
| UCCUGCUACAGCUUGCAUAGUAUUAUAGUUA | 0.189 ± 0.021 | 0.00585 ± 0.0024 | 0.0103 ± 0.0037 |
| UCCUGGUACAGCUUCAUAGUAUUUAGUUA | 0.209 ± 0.027 | 0.00866 ± 0.0031 | 0.0159 ± 0.0055 |
| UCCUCCAACAGCUUGCAUAGUAUUUAGUUA | 0.329 ± 0.017 | 0.00861 ± 0.0027 | 0.113 ± 0.032 |
| UCCUGGAUCACCUUGCAAAGUAUUUAGUUA | 0.0687 ± 0.012 | 0.0045 ± 0.0025 | 0.00506 ± 0.0019 |
| UCCUGGAUCAGCUUGCAUAGUAUAUUAGUUA | 0.273 ± 0.015 | 0.00593 ± 0.0025 | 0.127 ± 0.043 |
| UCCUGGAUCAGCAUGCAUAGUAUUAAGUUA | 0.24 ± 0.012 | 0.00634 ± 0.0023 | 0.00392 ± 0.002 |
| UCCUGGAUGUUCUUGCAUAGUAUUUAGUUA | 0.0709 ± 0.01 | 0.0115 ± 0.003 | 0.173 ± 0.068 |
| UCCUCCUACAGCUUGCAUAGUAUCUAGUUA | 0.176 ± 0.02 | 0.00564 ± 0.0022 | 0.00718 ± 0.0032 |
| UCCUGCUACCGCUUGCAUAGUAUUUAGUUA | 0.368 ± 0.035 | 0.0103 ± 0.0044 | 0.0156 ± 0.005 |
| UCCUGGAACAGCUUGCAUAGUAUUUAGUUU [g2:g23:cont:t1U] | 0.278 ± 0.02 | 0.0155 ± 0.0044 | 0.0156 ± 0.0055 |
| UCCUGCUACAGCUAGCUUAGUAUUUAGUUA | 0.227 ± 0.018 | 0.00468 ± 0.0023 | 0.00973 ± 0.0029 |
| UCCUGGAUCAGCUUGCGUAGUAUUUAGUUA | 0.192 ± 0.017 | 0.0107 ± 0.0029 | 0.0111 ± 0.0032 |
| UCCUGGAUGUGUUUGCAUAGUAUUUAGUUA | 0.16 ± 0.019 | 0.00817 ± 0.0033 | 0.0181 ± 0.0055 |
| UCCUGGAUGUCGAUGCAUAGUAUUUAGUAA | 0.108 ± 0.015 | 0.00268 ± 0.0024 | 0.00329 ± 0.0032 |
| UCCUGGAUGAGCUUGUAUAGUAUUUAGUUA | 0.181 ± 0.015 | 0.0088 ± 0.0033 | 0.0538 ± 0.014 |
| UCCUGCUACAGCAUGCAUAGUAUUUAGUAA | 0.277 ± 0.03 | 0.00478 ± 0.0028 | 0.00673 ± 0.0029 |

| Sequence | pre-steady-state target cleavage rate [1, 3] | pre-steady-state target cleavage rate [1, 4] | pre-steady-state target cleavage rate [2] |
| --- | --- | --- | --- |
| UCCUGGAUGAGCUUGCAUAGUAUUUAGUGA | 0.193 ± 0.025 | 0.00439 ± 0.003 | 0.00681 ± 0.0032 |
| UCCUGGAACAGCUUGCAUAGUAUUUAGUUC [g2:g23:cont:t1C] | 0.191 ± 0.024 | 0.00602 ± 0.0018 | 0.00959 ± 0.0037 |
| UCCUCGUACAGCUUGCAUACUAUUUAGUUA | 0.0786 ± 0.011 | 0.00274 ± 0.0022 | 0.0224 ± 0.0069 |
| UCCUGGAUCAGCUGUGCAUAGUAUUUAGUUA | 0.232 ± 0.017 | 0.0109 ± 0.0034 | 0.0791 ± 0.016 |
| UCCUGGUACAGCUUGCAAAGUUUUUAGUUA | 0.0248 ± 0.0088 | 0.00339 ± 0.0029 | 0.00245 ± 0.0024 |
| UCCUGCUACAGCUUACAUAGUAUUUAGUUA | 0.274 ± 0.026 | 0.00609 ± 0.0025 | 0.0151 ± 0.0038 |
| UCCUGGUACAGCUUGCAUAGUAUUUAGAUUA | 0.131 ± 0.04 | 0.00728 ± 0.0036 | 0.00491 ± 0.0025 |
| UCCUCCUACAGCAUGCAUAGUAUUUAGUUA | 0.316 ± 0.021 | 0.0117 ± 0.0029 | 0.0743 ± 0.019 |
| UCCUCCUAGACCUUGCAUAGUAUUUAGUUA | 0.237 ± 0.024 | 0.00751 ± 0.0025 | 0.141 ± 0.041 |
| UCCUGGAACAGCUUGCAUAGUAUUUAGUAA | 0.247 ± 0.021 | 0.00459 ± 0.002 | 0.00976 ± 0.0038 |
| UCCUGCUACAGCUUGCAUACUAUUUAGUUA | 0.0775 ± 0.012 | 0.0046 ± 0.0019 | 0.00755 ± 0.0026 |
| UCCUGGAUCAUCUUGCAUAGUAUUUAGUUA | 0.241 ± 0.014 | 0.00614 ± 0.002 | 0.101 ± 0.023 |
| UCCUGGUAGAGCUUGCAUAGUAAUUAGUUA | 0.177 ± 0.021 | 0.00729 ± 0.0024 | 0.00406 ± 0.0024 |
| UCCUGCUACAGCUUGAAUAGUAUUUAGUUA | 0.22 ± 0.013 | 0.00812 ± 0.002 | 0.0179 ± 0.0045 |
| UCCUGGAUCUCCUUGCAUAGUAUUUAGUAA | 0.203 ± 0.024 | 0.00367 ± 0.0019 | 0.00383 ± 0.0026 |
| UCCUGCUACAGCUUGCAUAGUAUUUUAGUUA | 0.283 ± 0.023 | 0.0106 ± 0.0025 | 0.00822 ± 0.0026 |
| UCCUGGAUGUCCUUGCAUAGUACUUAGUUA | 0.0548 ± 0.01 | 0.00401 ± 0.0028 | 0.00586 ± 0.0027 |
| UCCUCCUACAGCUUGCUUAGUAUUUAGUUA | 0.275 ± 0.015 | 0.00811 ± 0.0021 | 0.0424 ± 0.012 |
| UCCUGGAUGUGCUUGCAUGGUAUUUAGUUA | 0.086 ± 0.014 | 0.0124 ± 0.0032 | 0.0043 ± 0.0042 |
| UCCUGGUACAGGUUGCAUAGUAUUUAGUUA | 0.217 ± 0.022 | 0.0148 ± 0.004 | 0.0211 ± 0.0053 |
| UCCUGGUACUGCUUGCUUAGUAUUUAGUUA | 0.197 ± 0.015 | 0.0115 ± 0.0025 | 0.00909 ± 0.0033 |
| UCCUGGAACAGUUUGCAUAGUAUUUAGUUA | 0.285 ± 0.014 | 0.00997 ± 0.0019 | 0.0565 ± 0.013 |
| UCCUGCUACAGCUUCCUUAGUAUUUAGUUA | 0.251 ± 0.025 | 0.00547 ± 0.0019 | 0.00425 ± 0.0019 |
